biological target: T1, GST-Dm-Relish (Drosophila melanogaster, UniProt Q94527 99-473); assay: protein-binding microarray (PBM); PBM: ~300 nM protein, 6 mM HEPES pH 7.8, 80 mM KCl, 0.5 mM EDTA, 0.5 mM EGTA, 6% glycerol, 35 ng/ul poly-dIdC, 1% milk, 1 h, room temperature; Ap Aiptasia and Nv Nematostella (sea anemones) / Co Capsaspora / Aq Amphimedon (sponge) / Dm Drosophila / Hu human; RHD is the Rel homology domain; high values mean tight binding; details: dsDNA, one strand shown
T1 sequence: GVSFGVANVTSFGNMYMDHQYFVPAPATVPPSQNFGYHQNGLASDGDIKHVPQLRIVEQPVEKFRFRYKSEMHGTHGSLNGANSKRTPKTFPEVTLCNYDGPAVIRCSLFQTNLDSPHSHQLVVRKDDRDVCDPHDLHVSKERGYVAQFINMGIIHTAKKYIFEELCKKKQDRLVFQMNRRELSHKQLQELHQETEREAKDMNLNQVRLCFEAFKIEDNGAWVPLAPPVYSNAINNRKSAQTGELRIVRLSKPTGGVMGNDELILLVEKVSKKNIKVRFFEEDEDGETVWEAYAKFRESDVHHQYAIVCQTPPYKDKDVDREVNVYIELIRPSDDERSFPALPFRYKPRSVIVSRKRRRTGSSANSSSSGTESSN

| Sequence | binding signal |
| --- | --- |
| CCGATTAACATCATTTCCCAAAATGATGTTAATCGGGTCTTGATTCGCTTGACGCTGCTG | 1.36 z-score |
| CCGATTAACATCACCCATGGGAATGATGTTAATCGGGTCTTGATTCGCTTGACGCTGCTG | 1.03 z-score |
| CCGATTAACATCAAGGACTTTCCTGATGTTAATCGGGTCTTGATTCGCTTGACGCTGCTG | 3.11 z-score |
| CCGATTAACATCAGGAAAAAACCTGATGTTAATCGGGTCTTGATTCGCTTGACGCTGCTG | 3.66 z-score |
| CCGATTAACATCAGGAATTTACCTGATGTTAATCGGGTCTTGATTCGCTTGACGCTGCTG | 4.54 z-score |
| CCGATTAACATCAGGGATCGCCCTGATGTTAATCGGGTCTTGATTCGCTTGACGCTGCTG | 3.26 z-score |
| CCGATTAACATCAGAAATTACCATGATGTTAATCGGGTCTTGATTCGCTTGACGCTGCTG | 2.33 z-score |
| CCGATTAACATCAGGAATCTACCTGATGTTAATCGGGTCTTGATTCGCTTGACGCTGCTG | 2.24 z-score |
| CCGATTAACATCAATTGGGAAATTGATGTTAATCGGGTCTTGATTCGCTTGACGCTGCTG | 1.48 z-score |
| CCGATTAACATCAGGAATATACCTGATGTTAATCGGGTCTTGATTCGCTTGACGCTGCTG | 1.86 z-score |
| CCGATTAACATCAGGTAATTTACTGATGTTAATCGGGTCTTGATTCGCTTGACGCTGCTG | 5.32 z-score |
| CCGATTAACATCAGGAAAAGTCCTGATGTTAATCGGGTCTTGATTCGCTTGACGCTGCTG | 2.98 z-score |
| CCGATTAACATCAGGATTTTACCTGATGTTAATCGGGTCTTGATTCGCTTGACGCTGCTG | 3.21 z-score |
| CCGATTAACATCAGGAATGTACCTGATGTTAATCGGGTCTTGATTCGCTTGACGCTGCTG | 4.93 z-score |
| CCGATTAACATCAAGGTATTTCCTGATGTTAATCGGGTCTTGATTCGCTTGACGCTGCTG | 3.08 z-score |
| CCGATTAACATCAGGAAGTTACCTGATGTTAATCGGGTCTTGATTCGCTTGACGCTGCTG | 2.36 z-score |
| CCGATTAACATCAAGGAATTTCCTGATGTTAATCGGGTCTTGATTCGCTTGACGCTGCTG | 2.04 z-score |
| CCGATTAACATCACAAATGGGAATGATGTTAATCGGGTCTTGATTCGCTTGACGCTGCTG | 1.56 z-score |
| CCGATTAACATCAAGGAAAAACCTGATGTTAATCGGGTCTTGATTCGCTTGACGCTGCTG | 2.61 z-score |
| CCGATTAACATCACATTGGGAAATGATGTTAATCGGGTCTTGATTCGCTTGACGCTGCTG | 1.18 z-score |
| CCGATTAACATCACGGAAATTTATGATGTTAATCGGGTCTTGATTCGCTTGACGCTGCTG | 1.11 z-score |
| CCGATTAACATCAGGAAATTTCCTGATGTTAATCGGGTCTTGATTCGCTTGACGCTGCTG | 1.75 z-score |
| CCGATTAACATCAGGGCAGTACCTGATGTTAATCGGGTCTTGATTCGCTTGACGCTGCTG | 1.84 z-score |

biological target: T2, GST-Aq-NF-kB (Amphimedon queenslandica, UniProt A9Y5G7 2-389); assay: as above; details: dsDNA, one strand shown
T2 sequence: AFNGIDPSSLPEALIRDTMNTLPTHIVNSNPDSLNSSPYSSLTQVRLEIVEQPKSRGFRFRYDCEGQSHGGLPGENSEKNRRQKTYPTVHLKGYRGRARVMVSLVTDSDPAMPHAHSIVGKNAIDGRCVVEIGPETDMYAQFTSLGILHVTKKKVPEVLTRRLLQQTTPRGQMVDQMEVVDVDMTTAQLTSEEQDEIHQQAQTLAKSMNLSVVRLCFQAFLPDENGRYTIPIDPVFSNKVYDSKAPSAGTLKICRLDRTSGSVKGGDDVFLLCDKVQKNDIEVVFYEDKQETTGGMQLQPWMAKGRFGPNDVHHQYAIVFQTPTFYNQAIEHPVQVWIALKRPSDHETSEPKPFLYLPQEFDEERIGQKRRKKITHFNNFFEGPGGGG

| Sequence | binding signal |
| --- | --- |
| CCGATTAACATCATTTCCCAAAATGATGTTAATCGGGTCTTGATTCGCTTGACGCTGCTG | 1.26 z-score |
| CCGATTAACATCAGGAATATTCCTGATGTTAATCGGGTCTTGATTCGCTTGACGCTGCTG | 1.34 z-score |
| CCGATTAACATCACCCATGGGAATGATGTTAATCGGGTCTTGATTCGCTTGACGCTGCTG | 2.51 z-score |
| CCGATTAACATCAAAATATTCCGTGATGTTAATCGGGTCTTGATTCGCTTGACGCTGCTG | 1.1 z-score |
| CCGATTAACATCAAGGACTTTCCTGATGTTAATCGGGTCTTGATTCGCTTGACGCTGCTG | 4.6 z-score |
| CCGATTAACATCAGGAAAAAACCTGATGTTAATCGGGTCTTGATTCGCTTGACGCTGCTG | 3.37 z-score |
| CCGATTAACATCAGGAATTTACCTGATGTTAATCGGGTCTTGATTCGCTTGACGCTGCTG | 4.81 z-score |
| CCGATTAACATCAGGAGTATCCCTGATGTTAATCGGGTCTTGATTCGCTTGACGCTGCTG | 3.53 z-score |
| CCGATTAACATCAGGGTTAGTTGTGATGTTAATCGGGTCTTGATTCGCTTGACGCTGCTG | 1.57 z-score |
| CCGATTAACATCATTGGGAAAAATGATGTTAATCGGGTCTTGATTCGCTTGACGCTGCTG | 1.92 z-score |
| CCGATTAACATCAATTCCCATGATGATGTTAATCGGGTCTTGATTCGCTTGACGCTGCTG | 1.67 z-score |
| CCGATTAACATCAGGGATCGCCCTGATGTTAATCGGGTCTTGATTCGCTTGACGCTGCTG | 4.24 z-score |
| CCGATTAACATCAGAAATTACCATGATGTTAATCGGGTCTTGATTCGCTTGACGCTGCTG | 1.16 z-score |
| CCGATTAACATCAGGAATCTACCTGATGTTAATCGGGTCTTGATTCGCTTGACGCTGCTG | 3.42 z-score |
| CCGATTAACATCAATTGGGAAATTGATGTTAATCGGGTCTTGATTCGCTTGACGCTGCTG | 1.63 z-score |
| CCGATTAACATCACATGTGGGAATGATGTTAATCGGGTCTTGATTCGCTTGACGCTGCTG | 2.05 z-score |
| CCGATTAACATCAGGAATATACCTGATGTTAATCGGGTCTTGATTCGCTTGACGCTGCTG | 1.69 z-score |
| CCGATTAACATCAGGTAATTTACTGATGTTAATCGGGTCTTGATTCGCTTGACGCTGCTG | 2.13 z-score |
| CCGATTAACATCAGGAAAAGTCCTGATGTTAATCGGGTCTTGATTCGCTTGACGCTGCTG | 3.07 z-score |
| CCGATTAACATCAACCATGGGAATGATGTTAATCGGGTCTTGATTCGCTTGACGCTGCTG | 1.99 z-score |

| Sequence | binding signal |
| --- | --- |
| CCGATTAACATCAGGATTTTACCTGATGTTAATCGGGTCTTGATTCGCTTGACGCTGCTG | 3.66 z-score |
| CCGATTAACATCAGGAATGTACCTGATGTTAATCGGGTCTTGATTCGCTTGACGCTGCTG | 3.14 z-score |
| CCGATTAACATCAAGGTATTTCCTGATGTTAATCGGGTCTTGATTCGCTTGACGCTGCTG | 3.84 z-score |
| CCGATTAACATCATTATGGGAAATGATGTTAATCGGGTCTTGATTCGCTTGACGCTGCTG | 1.44 z-score |
| CCGATTAACATCAGGAAGTTACCTGATGTTAATCGGGTCTTGATTCGCTTGACGCTGCTG | 2.57 z-score |
| CCGATTAACATCAAGGAATTTCCTGATGTTAATCGGGTCTTGATTCGCTTGACGCTGCTG | 4.35 z-score |
| CCGATTAACATCACAAATGGGAATGATGTTAATCGGGTCTTGATTCGCTTGACGCTGCTG | 2.36 z-score |
| CCGATTAACATCAATTCCCAACATGATGTTAATCGGGTCTTGATTCGCTTGACGCTGCTG | 1.17 z-score |
| CCGATTAACATCAACGGAAATTCTGATGTTAATCGGGTCTTGATTCGCTTGACGCTGCTG | 1.24 z-score |
| CCGATTAACATCAAGGAAAAACCTGATGTTAATCGGGTCTTGATTCGCTTGACGCTGCTG | 3.09 z-score |
| CCGATTAACATCACATTGGGAAATGATGTTAATCGGGTCTTGATTCGCTTGACGCTGCTG | 1.18 z-score |
| CCGATTAACATCAACTTTGGGAATGATGTTAATCGGGTCTTGATTCGCTTGACGCTGCTG | 1.56 z-score |
| CCGATTAACATCACGGAAATTTATGATGTTAATCGGGTCTTGATTCGCTTGACGCTGCTG | 1.74 z-score |
| CCGATTAACATCAGACATGGGAATGATGTTAATCGGGTCTTGATTCGCTTGACGCTGCTG | 1.94 z-score |
| CCGATTAACATCAGGAAATTTCCTGATGTTAATCGGGTCTTGATTCGCTTGACGCTGCTG | 3.27 z-score |
| CCGATTAACATCAAATTGGGAAATGATGTTAATCGGGTCTTGATTCGCTTGACGCTGCTG | 1.16 z-score |
| CCGATTAACATCACTTTGGGAAATGATGTTAATCGGGTCTTGATTCGCTTGACGCTGCTG | 1.28 z-score |
| CCGATTAACATCAACTATCCCGCTGATGTTAATCGGGTCTTGATTCGCTTGACGCTGCTG | 1.07 z-score |
| CCGATTAACATCAGGGCAGTACCTGATGTTAATCGGGTCTTGATTCGCTTGACGCTGCTG | 3.03 z-score |
| CCGATTAACATCAGAAATGGGAATGATGTTAATCGGGTCTTGATTCGCTTGACGCTGCTG | 2.5 z-score |

From article PMC5700166
